Experimental data published in PubChem BioAssay (EPA / NIEHS).
Inconclusive results are not listed. Active and inactive are the calls of the source. Rule for the calls, unless noted: active = hit-call score of the fitted dose curve at least 0.9, where 1 is the maximum; inconclusive = response in the unintended direction; inactive = score below 0.9.

Tests used:
[1] = target: Cytochrome P450 2C18 (Homo sapiens) (UniProt P33260); assay: NVS_ADME_hCYP2C18: NovaScreen (NVS) CYP450-related Enzyme Activity (ADME) Assay for human CYP2C18 (AID 2283103; active = hit-call score of the fitted dose curve at least 0.9, where 1 is the maximum; inactive = score below 0.9)
Outline: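 Cell-free recombinant human CYP2C18 with fluorogenic substrate; fluorescence intensity read 0.5 h after dosing. Single-point screen at 10 uM in duplicate, then concentration-response up to 20 uM; loss of signal fitted against acetonitrile baseline.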

[2] = target: rat CYP2C12, Cyp2c12 (gene 25011) (UniProt P11510); assay: NVS_ADME_rCYP2C12: NovaScreen (NVS) CYP450-related Enzyme Activity (ADME) Assay for rat CYP2C12 (AID 2283119)
Outline: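 Cell-free recombinant rat CYP2C12 activity read by fluorescence 0.5 h after dosing; loss of signal versus acetonitrile control. Primary screen in duplicate at 10 uM; actives then run in concentration-response format.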

[3] = target: human Acetylcholinesterase (AChE), ACHE (gene 43) (UniProt P22303); assay: NVS_ENZ_hAChE: NovaScreen (NVS) Enzymatic Assay for human Acetylcholinesterase (AChE) (AID 2283129)
Outline: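 Cell-free colorimetric enzyme-activity assay; compounds read 0.33 hour after dosing, loss of signal vs DMSO baseline. Primary screen in duplicate at 25 uM single concentration, with active compounds retested in concentration series.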

[4] = target: human AMP-activated Protein Kinase, alpha 1 (AMPKa1), PRKAA1 (gene 5562) (UniProt Q13131); assay: NVS_ENZ_hAMPKa1: NovaScreen (NVS) Enzymatic Assay for human AMP-activated Protein Kinase, alpha 1 (AMPKa1) (AID 2283130)
Outline: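 Recombinant human AMPKα1 activity was measured cell-free by fluorescent substrate conversion with electrophoretic mobility-shift separation, 1 h after dosing. Duplicate single-point screening was at 25 uM; actives (≥30% inhibition) were retested in concentration-response up to 50 uM.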

[5] = target: Caspase-1 (Homo sapiens) (UniProt P29466); assay: NVS_ENZ_hCASP1: NovaScreen (NVS) Enzymatic Assay for human Caspase 1 (CASP1) (AID 2283132)
Outline: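 Cell-free enzymatic assay with E. coli-expressed recombinant protein; fluorescence intensity read 1 hour after dosing. Single-concentration duplicate screen at 25 uM, then concentration-response up to 50 uM; activity fitted relative to DMSO, loss of signal meaning inhibition.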

[6] = target: human Aurora Kinase A - serine/threonine-protein Kinase 6 (AurA), AURKA (gene 6790) (UniProt O14965); assay: NVS_ENZ_hAurA: NovaScreen (NVS) Enzymatic Assay for human Aurora Kinase A - serine/threonine-protein Kinase 6 (AurA) (AID 2283142)
Outline: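 Cell-free enzymatic assay with human Aurora A, 1 hour after dosing. Fluorescent substrate turnover detected after electrophoretic mobility shift separation of substrate and product. Screened at 25 uM, actives retested in concentration-response up to 50 uM.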

[7] = target: human Fibroblast Growth Factor Receptor 1 (FGFR1), FGFR1 (gene 2260) (UniProt P11362); assay: NVS_ENZ_hFGFR1: NovaScreen (NVS) Enzymatic Assay for human Fibroblast Growth Factor Receptor 1 (FGFR1) (AID 2283159);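 for AC50: hits lower the signal so potencies describe inhibitors of the kinase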
Outline: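 Cell-free recombinant kinase with fluorescent substrate, product separated by electrophoretic mobility shift; read 1 hour after dosing, loss of signal relative to DMSO. Initial screen in duplicate at 25 uM, actives followed in concentration series.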

[8] = target: human IkappaB Kinase alpha (IKKa), CHUK (gene 1147) (UniProt O15111); assay: NVS_ENZ_hIKKa: NovaScreen (NVS) Enzymatic Assay for human IkappaB Kinase alpha (IKKa) (AID 2283167)
Outline: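 Cell-free recombinant human IKKa with fluorescent substrate, product separated by electrophoretic mobility shift; read 1 hour after dosing. Primary screen duplicate at 25 uM, actives then concentration-response up to 50 uM; loss of signal relative to DMSO.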

[9] = target: human Mitogen-Activated Protein Kinase 1 (MAPK 1), MAPK1 (gene 5594) (UniProt P28482); assay: NVS_ENZ_hMAPK1: NovaScreen (NVS) Enzymatic Assay for human Mitogen-Activated Protein Kinase 1 (MAPK 1) (AID 2283175)
Outline: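 Cell-free recombinant human MAPK1 enzymatic assay, fluorescence/electrophoretic mobility shift read at 1 h; loss of signal vs DMSO. Primary screen in duplicate at 25 uM; actives (e.g. ≥30% inhibition) run as concentration-response up to 50 uM.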

[10] = target: human MET Proto-Oncogene, Receptor Tyrosine Kinase (MET), MET (gene 4233) (UniProt P08581); assay: NVS_ENZ_hMet: NovaScreen (NVS) Enzymatic Assay for human MET Proto-Oncogene, Receptor Tyrosine Kinase (MET) (AID 2283180)
Outline: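 Cell-free MET kinase assay using recombinant protein and fluorescent substrate, with mobility-shift separation; read 1 h after dosing. Primary duplicate at 25 uM; actives in singleton concentration-response to 50 uM maximum. Signal loss versus DMSO.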

[11] = target: human p21 Activated Kinase 4 (PAK4), PAK4 (gene 10298) (UniProt O96013); assay: NVS_ENZ_hPAK4: NovaScreen (NVS) Enzymatic Assay for human p21 Activated Kinase 4 (PAK4) (AID 2283189)
Outline: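 Cell-free recombinant human PAK4 activity assay; fluorescent substrate and product separated by electrophoretic mobility shift, read 1 h after dosing. Initially tested in duplicate at 25 uM, relative to DMSO baseline.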

[12] = target: human Protein Tyrosine Phosphatase Non-receptor Type 2 (PTPN2), PTPN2 (gene 5771) (UniProt P17706); assay: NVS_ENZ_hPTPN2: NovaScreen (NVS) Enzymatic Assay for human Protein Tyrosine Phosphatase Non-receptor Type 2 (PTPN2) (AID 2283207)
Outline: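 Cell-free recombinant enzyme with fluorescent substrate, product separated by electrophoretic mobility shift; read 1 h after dosing. Primary screen single concentration (25 uM) in duplicate; actives followed in concentration series; loss of signal versus DMSO.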

[13] = target: human Tyrosine Protein Kinase Receptor Tie-2 (Tie2), TEK (gene 7010) (UniProt Q02763); assay: NVS_ENZ_hTie2: NovaScreen (NVS) Enzymatic Assay for human Tyrosine Protein Kinase Receptor Tie-2 (Tie2) (AID 2283225)
Outline: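 Recombinant human Tie2 kinase activity was read cell-free by fluorescence with electrophoretic mobility shift, 1 hour after dosing. The screen used 25 uM in duplicate, then concentration-response up to 50 uM. Signal loss was scored against DMSO.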

[14] = target: rat Adenylate Cyclase, Forskolin Stimulated, Adcy5 (gene 64532) (UniProt Q04400); assay: NVS_ENZ_rACFSKBinding: NovaScreen (NVS) Enzymatic Assay for rat Adenylate Cyclase, Forskolin Stimulated (AID 2283232)
Outline: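 Rat forebrain membrane preparation, cell-free, read 1 h after dosing by filter-based scintillation counting. Primary screen in duplicate at 25 uM; actives (e.g. ≥30% inhibition) rerun in concentration-response up to 50 uM; fit versus DMSO.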

[15] = target: rat Acetylcholinesterase (AChE), Ache (gene 83817) (UniProt P37136); assay: NVS_ENZ_rAChE: NovaScreen (NVS) Enzymatic Assay for rat Acetylcholinesterase (AChE) (AID 2283233)
Outline: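 Rat brain membrane acetylcholinesterase activity measured colorimetrically 0.33 h after compound addition, loss of signal relative to DMSO. Primary screen in duplicate at 25 uM; actives re-run as concentration-response with 50 uM top concentration.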

[16] = target: rat Monoamine Oxidase, MAO-B, Peripheral (MAOBP), Maob (gene 25750) (UniProt P19643); assay: NVS_ENZ_rMAOBP: NovaScreen (NVS) Enzymatic Assay for rat Monoamine Oxidase, MAO-B, Peripheral (MAOBP) (AID 2283242)
[17] = target: rat Corticotropin Releasing Factor Receptor (CRF), Crhr1 (gene 58959) (UniProt P35353); assay: NVS_GPCR_rCRF: NovaScreen (NVS) G Protein-Coupled Receptor Assay for rat Corticotropin Releasing Factor Receptor (CRF) (AID 2283300)
Outline: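 Rat cortical membranes used as receptor source in a radioligand competitive displacement binding assay; scintillation read 2 h after dosing. Primary screen run in duplicate at 25 uM; loss of signal versus DMSO baseline indicates binding.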

[18] = CCTE_Harrill_HTTr_Apoptosis_PRF_DMEM_12hr: (Pilot) CCTE's 12-hour Apoptosis Assessment for the High-Throughput Transcriptomics (HTTr) Platform, in MCF-7 cells cultured in phenol red-free DMEM + 10% charcoal-stripped fetal bovine serum, Harrill Lab (AID 2283985; active = hit-call score of the fitted dose curve at least 0.9, where 1 is the maximum; inactive = score below 0.9)
Outline: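 MCF-7 cells in phenol red-free DMEM with 10% charcoal-stripped FBS, eight-point dilution series, 12 h exposure. Caspase-3/7 activation imaged by high content imaging with CellEvent Green reagent; bidirectional fit vs DMSO.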

[19] = target: rat CYP1A2, Cyp1a2 (gene 24297) (UniProt P04799); assay: NVS_ADME_rCYP1A2: NovaScreen (NVS) CYP450-related Enzyme Activity (ADME) Assay for rat CYP1A2 (AID 2283115)
Outline: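 Cell-free recombinant rat enzyme with fluorogenic substrate, read by fluorescence intensity 1 hour after dosing. Loss of signal versus acetonitrile negative control; primary screen at 10 uM in duplicate, actives followed in concentration series.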

[20] = test system: rat Monoamine Oxidase, MAO-A, Central (MAOAC), gene 29253; assay: NVS_ENZ_rMAOAC: NovaScreen (NVS) Enzymatic Assay for rat Monoamine Oxidase, MAO-A, Central (MAOAC) (AID 2283243);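 note: potency refers to inhibition seen as signal drop below DMSO baseline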
Outline: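 Rat brain tissue extract used as enzyme source in a cell-free radiometric assay, read by scintillation counting 1.5 hours after dosing. Loss of signal relative to DMSO baseline scored; primary screen at 25 uM in duplicate, actives followed up in concentration series.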

[21] = target: human CYP4F12, CYP4F12 (gene 66002) (UniProt Q9HCS2); assay: NVS_ADME_hCYP4F12: NovaScreen (NVS) CYP450-related Enzyme Activity (ADME) Assay for human CYP4F12 (AID 2283111)
Outline: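 Cell-free fluorescence assay of recombinant human CYP4F12 activity on a specific substrate, read 0.5 h after dosing. Primary screen in duplicate at 10 uM, then concentration series for actives; loss of signal fitted against acetonitrile negative control.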

human Acetylcholinesterase (AChE), ACHE (gene 43), sequence (P22303 whole entry, looked up): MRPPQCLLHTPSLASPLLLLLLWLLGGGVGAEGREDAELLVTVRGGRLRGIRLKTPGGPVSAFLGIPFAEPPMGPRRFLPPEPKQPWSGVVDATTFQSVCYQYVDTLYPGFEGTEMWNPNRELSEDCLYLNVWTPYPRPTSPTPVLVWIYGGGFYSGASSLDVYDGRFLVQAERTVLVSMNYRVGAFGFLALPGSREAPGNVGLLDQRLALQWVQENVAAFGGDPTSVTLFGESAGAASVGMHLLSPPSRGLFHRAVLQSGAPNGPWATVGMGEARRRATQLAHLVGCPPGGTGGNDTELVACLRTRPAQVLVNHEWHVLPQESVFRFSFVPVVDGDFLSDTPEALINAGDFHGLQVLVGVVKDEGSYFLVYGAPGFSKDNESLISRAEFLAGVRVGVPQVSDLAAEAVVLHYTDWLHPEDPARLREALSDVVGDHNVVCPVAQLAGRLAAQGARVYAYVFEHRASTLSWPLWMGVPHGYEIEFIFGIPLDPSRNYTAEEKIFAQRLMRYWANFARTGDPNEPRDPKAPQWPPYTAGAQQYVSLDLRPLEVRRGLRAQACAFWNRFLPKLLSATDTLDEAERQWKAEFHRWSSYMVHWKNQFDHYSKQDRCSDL
human Fibroblast Growth Factor Receptor 1 (FGFR1), FGFR1 (gene 2260), sequence (P11362 whole entry, looked up): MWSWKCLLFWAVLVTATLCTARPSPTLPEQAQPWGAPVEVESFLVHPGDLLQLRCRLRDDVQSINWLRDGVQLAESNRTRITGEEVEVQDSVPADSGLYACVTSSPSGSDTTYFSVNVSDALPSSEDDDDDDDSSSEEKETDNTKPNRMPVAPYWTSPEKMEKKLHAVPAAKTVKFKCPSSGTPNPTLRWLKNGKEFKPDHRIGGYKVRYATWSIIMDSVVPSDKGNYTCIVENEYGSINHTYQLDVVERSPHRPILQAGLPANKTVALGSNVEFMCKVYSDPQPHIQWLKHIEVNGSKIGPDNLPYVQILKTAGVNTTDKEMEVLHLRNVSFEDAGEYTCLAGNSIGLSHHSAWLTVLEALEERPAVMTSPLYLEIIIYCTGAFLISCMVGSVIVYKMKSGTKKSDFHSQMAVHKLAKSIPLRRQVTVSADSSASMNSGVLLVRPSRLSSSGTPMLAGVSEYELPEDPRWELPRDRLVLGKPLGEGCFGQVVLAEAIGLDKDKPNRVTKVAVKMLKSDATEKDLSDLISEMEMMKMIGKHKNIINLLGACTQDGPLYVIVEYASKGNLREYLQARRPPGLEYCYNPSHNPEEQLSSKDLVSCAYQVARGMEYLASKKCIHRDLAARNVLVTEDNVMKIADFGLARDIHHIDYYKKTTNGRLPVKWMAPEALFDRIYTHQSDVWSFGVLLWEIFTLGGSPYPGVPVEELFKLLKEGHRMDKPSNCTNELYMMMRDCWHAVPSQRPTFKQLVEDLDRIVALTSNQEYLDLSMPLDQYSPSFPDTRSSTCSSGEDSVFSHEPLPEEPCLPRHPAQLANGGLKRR
human p21 Activated Kinase 4 (PAK4), PAK4 (gene 10298), sequence (O96013 whole entry, looked up): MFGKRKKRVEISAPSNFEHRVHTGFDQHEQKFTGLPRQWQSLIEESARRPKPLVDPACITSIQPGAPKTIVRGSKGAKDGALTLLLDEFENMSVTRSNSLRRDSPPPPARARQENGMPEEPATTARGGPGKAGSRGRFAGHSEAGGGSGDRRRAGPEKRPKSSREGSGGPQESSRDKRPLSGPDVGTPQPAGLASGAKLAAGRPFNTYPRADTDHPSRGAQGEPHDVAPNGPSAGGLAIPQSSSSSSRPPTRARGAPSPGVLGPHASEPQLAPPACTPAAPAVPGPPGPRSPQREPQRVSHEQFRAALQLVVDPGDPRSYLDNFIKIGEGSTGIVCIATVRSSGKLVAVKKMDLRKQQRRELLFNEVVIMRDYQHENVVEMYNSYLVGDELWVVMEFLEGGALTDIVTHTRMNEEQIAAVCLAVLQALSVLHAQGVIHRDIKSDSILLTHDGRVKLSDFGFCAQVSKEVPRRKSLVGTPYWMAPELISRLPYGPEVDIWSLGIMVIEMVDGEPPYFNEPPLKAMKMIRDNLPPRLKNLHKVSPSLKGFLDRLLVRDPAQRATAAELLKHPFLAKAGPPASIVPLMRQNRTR
human Protein Tyrosine Phosphatase Non-receptor Type 2 (PTPN2), PTPN2 (gene 5771), sequence (P17706 whole entry, looked up): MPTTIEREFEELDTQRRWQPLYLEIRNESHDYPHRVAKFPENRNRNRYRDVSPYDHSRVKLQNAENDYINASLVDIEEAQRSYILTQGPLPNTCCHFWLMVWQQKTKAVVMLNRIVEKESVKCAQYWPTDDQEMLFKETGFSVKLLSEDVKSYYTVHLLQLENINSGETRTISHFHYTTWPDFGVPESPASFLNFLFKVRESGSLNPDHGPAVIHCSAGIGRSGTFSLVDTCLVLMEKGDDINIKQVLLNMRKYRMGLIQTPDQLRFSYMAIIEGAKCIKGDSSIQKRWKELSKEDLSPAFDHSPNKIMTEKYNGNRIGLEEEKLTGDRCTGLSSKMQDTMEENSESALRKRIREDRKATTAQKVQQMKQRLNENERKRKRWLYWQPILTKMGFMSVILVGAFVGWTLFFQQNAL
rat CYP2C12, Cyp2c12 (gene 25011), sequence (P11510 whole entry, looked up): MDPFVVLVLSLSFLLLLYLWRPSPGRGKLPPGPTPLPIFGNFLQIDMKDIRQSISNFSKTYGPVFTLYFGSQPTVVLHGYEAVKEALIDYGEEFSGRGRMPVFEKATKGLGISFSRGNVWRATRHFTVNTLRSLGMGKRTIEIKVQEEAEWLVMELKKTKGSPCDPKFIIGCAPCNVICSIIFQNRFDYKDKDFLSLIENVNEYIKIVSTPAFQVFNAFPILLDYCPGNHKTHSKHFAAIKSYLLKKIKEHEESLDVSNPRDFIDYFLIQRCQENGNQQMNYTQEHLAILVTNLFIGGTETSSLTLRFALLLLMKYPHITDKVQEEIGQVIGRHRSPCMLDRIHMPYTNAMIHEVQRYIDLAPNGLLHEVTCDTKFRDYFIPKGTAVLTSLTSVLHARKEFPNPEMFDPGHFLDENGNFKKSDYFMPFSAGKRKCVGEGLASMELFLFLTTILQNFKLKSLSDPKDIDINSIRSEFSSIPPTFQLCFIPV
human Aurora Kinase A - serine/threonine-protein Kinase 6 (AurA), AURKA (gene 6790), sequence (O14965 whole entry, looked up): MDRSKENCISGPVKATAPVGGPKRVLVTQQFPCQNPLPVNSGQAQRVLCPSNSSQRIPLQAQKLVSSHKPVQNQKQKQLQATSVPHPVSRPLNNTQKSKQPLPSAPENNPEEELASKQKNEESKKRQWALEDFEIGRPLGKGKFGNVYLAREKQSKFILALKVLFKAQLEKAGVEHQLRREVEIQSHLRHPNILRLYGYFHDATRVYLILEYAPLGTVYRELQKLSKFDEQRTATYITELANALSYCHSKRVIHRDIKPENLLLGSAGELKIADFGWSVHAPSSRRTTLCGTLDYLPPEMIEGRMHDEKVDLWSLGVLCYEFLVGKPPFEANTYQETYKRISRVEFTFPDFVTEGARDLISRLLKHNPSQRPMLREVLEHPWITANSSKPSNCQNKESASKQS
rat Monoamine Oxidase, MAO-B, Peripheral (MAOBP), Maob (gene 25750), sequence (P19643 whole entry, looked up): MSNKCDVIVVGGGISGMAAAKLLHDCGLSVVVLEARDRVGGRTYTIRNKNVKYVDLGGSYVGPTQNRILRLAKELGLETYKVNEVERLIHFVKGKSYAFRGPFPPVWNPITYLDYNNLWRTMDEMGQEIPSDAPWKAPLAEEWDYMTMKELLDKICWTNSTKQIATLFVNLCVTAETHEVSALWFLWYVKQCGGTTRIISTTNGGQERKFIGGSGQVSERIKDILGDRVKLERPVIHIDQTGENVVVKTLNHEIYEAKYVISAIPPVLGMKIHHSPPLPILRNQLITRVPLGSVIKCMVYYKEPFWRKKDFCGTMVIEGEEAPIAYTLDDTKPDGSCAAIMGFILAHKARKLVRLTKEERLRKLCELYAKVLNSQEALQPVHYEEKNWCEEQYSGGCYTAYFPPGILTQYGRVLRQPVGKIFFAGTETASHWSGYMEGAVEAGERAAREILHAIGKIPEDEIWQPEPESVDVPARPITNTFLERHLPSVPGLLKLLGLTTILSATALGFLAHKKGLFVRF
Cytochrome P450 2C18 (Homo sapiens), sequence (P33260 whole entry, looked up): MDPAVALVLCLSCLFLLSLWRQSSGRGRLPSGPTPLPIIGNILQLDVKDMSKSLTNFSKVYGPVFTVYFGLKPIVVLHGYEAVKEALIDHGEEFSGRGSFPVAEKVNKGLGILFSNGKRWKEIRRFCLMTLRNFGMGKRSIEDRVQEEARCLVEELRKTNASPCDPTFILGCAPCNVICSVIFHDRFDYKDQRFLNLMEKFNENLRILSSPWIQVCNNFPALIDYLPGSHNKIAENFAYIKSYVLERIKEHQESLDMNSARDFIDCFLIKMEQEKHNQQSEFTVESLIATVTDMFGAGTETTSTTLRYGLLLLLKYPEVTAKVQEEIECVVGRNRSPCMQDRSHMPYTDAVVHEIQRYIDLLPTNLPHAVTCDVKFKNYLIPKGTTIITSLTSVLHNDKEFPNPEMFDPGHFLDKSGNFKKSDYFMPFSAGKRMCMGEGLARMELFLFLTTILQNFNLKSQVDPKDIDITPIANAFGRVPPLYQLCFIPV
rat Acetylcholinesterase (AChE), Ache (gene 83817), sequence (P37136 whole entry, looked up): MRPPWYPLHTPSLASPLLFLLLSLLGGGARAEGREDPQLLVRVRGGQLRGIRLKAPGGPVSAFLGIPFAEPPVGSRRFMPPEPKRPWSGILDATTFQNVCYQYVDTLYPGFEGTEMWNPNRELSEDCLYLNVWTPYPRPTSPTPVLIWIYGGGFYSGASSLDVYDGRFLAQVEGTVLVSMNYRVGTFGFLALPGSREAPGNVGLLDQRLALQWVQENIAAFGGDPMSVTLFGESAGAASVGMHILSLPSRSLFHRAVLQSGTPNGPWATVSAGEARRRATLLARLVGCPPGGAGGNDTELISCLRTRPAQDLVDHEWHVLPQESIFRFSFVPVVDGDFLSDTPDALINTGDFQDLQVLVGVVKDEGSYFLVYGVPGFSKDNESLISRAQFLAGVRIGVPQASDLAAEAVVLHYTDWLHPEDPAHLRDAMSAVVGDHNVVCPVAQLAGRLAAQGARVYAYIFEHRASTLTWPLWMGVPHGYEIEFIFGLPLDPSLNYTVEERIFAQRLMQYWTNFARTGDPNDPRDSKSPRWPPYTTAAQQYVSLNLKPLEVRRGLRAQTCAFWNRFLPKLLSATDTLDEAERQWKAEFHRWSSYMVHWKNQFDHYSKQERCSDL

For S=C([S-])NCCNC(=S)[S-].[Mn+2], which AC50 [1] is on record?
Its AC50 is 10 µM (active).

What about the outcome [2] of the same compound?
The outcome was “inactive”.

And the outcome [3]?
The outcome was “inactive”.

What about the AC50 [4] of the same compound?
The AC50 was 8.83 µM (active).

And the outcome [5]?
The outcome was “inactive”.

And the AC50 [6]?
The AC50 was 1.79 µM (active).

What about the AC50 [7] of the same compound?
The AC50 was 19.1 µM (active).

What about the AC50 [8] of the same compound?
Its AC50 is 30.1 µM (active).

And the AC50 [9]?
Its AC50 is 5.17 µM (active).

And the AC50 [10]?
The AC50 was 20.5 µM (active).

And the AC50 [11]?
Its AC50 is 5.91 µM (active).

And the AC50 [12]?
The AC50 was 0.295 µM (active).

What about the AC50 [13] of the same compound?
Its AC50 is 12.9 µM (active).

What about the outcome [14] of the same compound?
Its outcome is “inactive”.

What about the outcome [15] of the same compound?
The outcome was “inactive”.

What about the outcome [16] of the same compound?
Its outcome is “inactive”.

And the AC50 [17]?
The AC50 was 12.5 µM (active).

And the outcome [18]?
Its outcome is “inactive”.

Which AC50 [3] does the source give for CCCCC(CC)COC(=O)CCCCCCCCC(=O)OCC(CC)CCCC (centres undefined) here?
The AC50 was 16.7 µM (active).

Which outcome [3] does the source give for O=C1OC(c2ccc(O)cc2)(c2ccc(O)cc2)c2ccccc21 here?
Its outcome is “inactive”.

Which AC50 [19] does the source give for CCN(CC)c1ccc2c(C)cc(=O)oc2c1 here?
Its AC50 is 8.15 µM (active).

And the AC50 [20]?
The AC50 was 8.36 µM (active).

With CC(C)NCC(O)c1ccc(O)c(O)c1 (centres undefined) as the compound, how does the AC50 [21] read?
The AC50 was 2.13 µM (active).

And the outcome [7]?
Its outcome is “inactive”.
